In ChEMBL document CHEMBL4513146, “CO-ADD screening of Karazin Kharkiv National University (Ukraine) compounds”:
Entries with a potency or affinity are not part of this list.

Columns and labels:
Klebsiella pneumoniae = conditions: Concentration 32 ug.mL-1;; ASSAY_TEST Inhibition of Bacterial Growth; detection method Absorption (OD600); MEDIA CAMHB; plate type 384well; NBS; CORNING #3640; time 18 hr
Candida albicans = conditions: Concentration 32 ug.mL-1; ASSAY_TEST Inhibition of Fungal Growth; detection method Absorption (OD530)
Cryptococcus neoformans = conditions: Concentration 32 ug.mL-1; ASSAY_TEST Inhibition of Fungal Growth; detection method Resazurin; Absorption (OD600-OD570); plate type 384well; NBS; CORNING #3640

| Compound | Inhibition (Klebsiella pneumoniae) [%] | Inhibition (Candida albicans) [%] | Inhibition (Cryptococcus neoformans) [%] |
| --- | --- | --- | --- |
| CCc1ccc(NC(=O)Cn2nc3c(Sc4ccccc4)nccn3c2=O)cc1 | 6.05 | 4.46 | -8.51 |
| Cc1cc2nn(CC(=O)Nc3ccc(F)cc3Cl)c(=O)n2c(Nc2ccc(F)cc2)n1 | 8.79 | 8.11 | -3.99 |
| CCc1nnc2c(SCC(=O)Nc3c(C)cc(C)cc3C)nc3ccccc3n12 | 8.2 | 1.5 | -17.04 |
| O=S(=O)(c1ccc2nncn2c1)N(Cc1cccc(F)c1)c1ccc(F)c(F)c1 | 13.11 | 5.52 | -5.3 |
| CCc1ccc(N(Cc2ccccc2C)S(=O)(=O)c2cccn3c(C)nnc23)cc1 | 3.93 | 5.07 | -8.38 |
| CCc1ccccc1NC(=O)Cn1nc2c(SC3CCCCC3)nccn2c1=O | 9.89 | -0.63 | -27.01 |
| O=C(CSc1nnc2c3cc(-c4ccc(F)cc4)nn3ccn12)Nc1ccccc1C(F)(F)F | -6.96 | 5.14 | -18.14 |
| CCOc1ccc(NC(=O)Cn2nc3c(Oc4cccc(OC)c4)nccn3c2=O)cc1 | 14.7 | 3.56 | -8.08 |
| Cc1ccc(C)c(CSc2nnc3c(=O)n(-c4ccc(Br)cc4)ccn23)c1 | 7.74 | 3.39 | -4.05 |
| C=Cc1ccc(CSc2nnc3c(=O)n(-c4ccc(F)cc4)ccn23)cc1 | 9.66 | 4.46 | -8.26 |
| COc1ccc(NC(=O)Cn2nc3c4cc(-c5ccc(F)cc5)nn4ccn3c2=O)c(OC)c1 | 14.79 | 2.08 | -15.48 |
| CCC(Sc1nnc2c(=O)n(-c3cccc(OC)c3)ccn12)C(=O)Nc1cc(F)ccc1F (centres undefined) | 2.62 | 1.66 | -8.66 |
| Cc1cc2nn(CC(=O)N3CCCc4ccccc43)c(=O)n2c(Nc2ccc(F)cc2)n1 | 10.84 | 1.07 | -3.85 |
| Cc1ccc(Oc2nccn3c(=O)n(CC(=O)Nc4ccc(C)cc4Cl)nc23)cc1 | 4.57 | 3.92 | -3.03 |
| COc1ccc(NC(=O)Cn2nc3c4cc(-c5ccc(C)cc5)nn4ccn3c2=O)cc1 | -1.42 | -0.28 | -12.53 |
| Cc1cc(C)cc(Nc2nc(C)cc3nn(CC(=O)N(C)c4cccc(C)c4)c(=O)n23)c1 | 7.61 | 2.11 | -3.53 |
| Cc1cc2nn(CC(=O)Nc3ccc(F)cc3F)c(=O)n2c(Nc2ccc(C)c(F)c2)n1 | 8.43 | 24.78 | -2.94 |
| CCc1nnc2c(S(=O)(=O)N(Cc3ccccc3C)c3ccc(Cl)cc3)cccn12 | 3.29 | 6.38 | -5.94 |
| CC(C)(C)NC(=O)Cn1nc2n(Cc3cccs3)c(=O)c3sccc3n2c1=O | 3.31 | -0.71 | -8.9 |
| CCOC(=O)C1CCN(c2nc3ccccc3n3c(=O)n(CC(=O)Nc4ccccc4F)nc23)CC1 | 4.78 | 13.18 | -20.01 |
| COc1ccc(NC(=O)Cn2nc3nc(N4CCOCC4)ccn3c2=O)cc1F | 8.85 | 5.37 | -8.95 |
| COc1ccc(NC(=O)Cn2nc3ccc(-c4ccccc4)nn3c2=O)cc1OC | -3.16 | 3.57 | 0.88 |
| CCCCN(C)c1ccc2nnc(CCc3nc(-c4ccc(OCc5ccccc5)cc4)no3)n2n1 | 3.94 | 9.14 | -39.2 |
| O=S(=O)(c1ccc2nncn2c1)N(Cc1cccc(F)c1)c1cc(F)cc(F)c1 | 12.28 | 4.13 | -6.89 |
| O=S(=O)(c1ccc2nncn2c1)N(Cc1cc(F)cc(F)c1)c1ccc(F)cc1 | 7.07 | 0.51 | -5.99 |
| Cc1c(Cl)cccc1NC(=O)CSc1nc2ccccc2n2c(C)nnc12 | 13.43 | 0.95 | -27.73 |
| CC(C)(C)S(=O)(=O)c1ccc2nn(CC(=O)Nc3ccc4c(c3)OCO4)c(=O)n2n1 | 2.44 | 1.02 | -2.55 |
| COc1ccc(NC(=O)Cn2nc3nc(Nc4ccc(F)cc4)ccn3c2=O)cc1Cl | 7.26 | 4.14 | -6.17 |
